DT40 TDP1 no CPT = qHTS for Inhibitors of human tyrosyl-DNA phosphodiesterase 1 (TDP1): qHTS in cells in absence of CPT | DT40 Tdp1-/- hTDP1 cells, no CPT, ATP luminescence, 48 h | Potency, µM (highest dose often 46.2 µM), usual class: inhibitors | hit rate 15% among 420,000; also: nearly all actives have a fitted effect of over 55% in size
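No-CPT arm: Tdp1-/-;hTDP1 DT40 cells (400/well) plus compounds, incubated ≥48 hr at 37 °C. Readout CellTiter-Glo luminescence.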
HT1080 IDH1KD tx = HT-1080 IDH1 knockdown cell toxicity (counter line) | hit rate 2% among 360,000 | AID 686971 | HT-1080 IDH1 knockdown viability, ATP luminescence, 48 h | Potency, µM (titrated, usually from 46.1 µM), hits mostly cytotoxic
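Luminescent ATP read-out (CellTiter-Glo, 10 min at room temperature) after 48 h compound exposure at 37 °C gave viability of IDH1-knockdown HT-1080 cells. Activity was normalised to DMSO and cell-free wells, then fitted as concentration-response curves.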
HT1080-NT tox = kills 2HG-producing HT-1080-NT fibrosarcoma cells; AID 686970; Potency, µM (top dose mostly 46.1 µM), actives largely listed as cytotoxic; hit rate 1.6% among 360,000; HT-1080-NT fibrosarcoma viability, CellTiter-Glo ATP luminescence, 48 h;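 also: NT is the 2HG producing partner of a matched IDH1 knockdown line; nearly all actives have a fitted effect of over 55% in size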
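HT-1080-NT fibrosarcoma cells (2HG-overproducing), 750 cells/well in RPMI with 5% FBS, dosed after 2 h and incubated 48 h at 37C. CellTiter-Glo luminescence normalized to DMSO and no-cell wells; concentration-response curves fitted and classed.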
IL1B secr inh = inflammasome signaling inhibition, IL-1 beta readout. activity change, % at 57.5 µM. AID 743279. THP-1 LPS/ATP IL-1B secretion, AlphaLISA, 16 h; stronger effect = lower value. hit rate 4.7% among 360,000; in the data active = activity change below about -50%; inconclusive = mostly about -30% to -49%
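THP-1 cells pretreated 1 hr with compounds (up to 57.5 uM final), then stimulated with LPS (250 ng/mL final) plus ATP (1.25 mM final); secreted IL-1B measured by AlphaLISA after 16 hr, decreased signal indicating inhibition.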
DT40 TDP1 CPT = growth inhibition of DT40 Tdp1-/-;hTDP1 cells with camptothecin (screen for TDP1 inhibitors); chicken DT40 Tdp1-/-;hTDP1 cells + 20 nM CPT, ATP luminescence, 48 h; Potency, µM (doses to about 46.2 µM), most hits filed as inhibitors; hit rate 12% among 420,000; also: nearly all actives have a fitted effect of over 55% in size
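Cell growth measured by CellTiter-Glo luminescence after a minimum 48 h, 37 C compound exposure with 20 nM CPT in Tdp1-knockout DT40 cells stably expressing hTDP1, seeded 400/well; qHTS titration format.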
Numbers stand for hits. Shown are actives, neighbours in structure and some others; about 19% of the full set was active somewhere. Unless noted, calls follow the shape of the dose curve; as a rule, active = well fitted curve in the direction sought with a large enough effect; inconclusive = small, poorly fitted or top-dose-only effect, or another doubt; inactive = no such curve, though single readings can be large; an effect the other way counts as inactive or inconclusive.

`Cc1no[n+]([O-])c1COc1ccc(/C=C2\NC(=S)NC2=O)cc1` gave DT40 TDP1 no CPT inactive, HT1080 IDH1KD tx inactive, HT1080-NT tox inactive, IL1B secr inh -53 and DT40 TDP1 CPT inactive.
Screening Cc1ccc(C(=O)Nc2cccc(C(=O)N/N=C/c3ccc(O)cc3)c2)cc1 returned DT40 TDP1 no CPT inactive, HT1080 IDH1KD tx inactive, HT1080-NT tox inactive, IL1B secr inh inactive and DT40 TDP1 CPT inactive.
COc1ccc(-c2cn(Cc3ccc([N+](=O)[O-])cc3)nn2)cc1 was read as DT40 TDP1 no CPT inconclusive, HT1080 IDH1KD tx inactive, HT1080-NT tox inactive, IL1B secr inh inactive and DT40 TDP1 CPT inconclusive.
C=CC1(C)CN(Cc2ccco2)S(=O)(=O)c2c(F)cccc2O1 (configuration not stated) was read as DT40 TDP1 no CPT inconclusive, HT1080 IDH1KD tx inactive, HT1080-NT tox inactive, IL1B secr inh inactive and DT40 TDP1 CPT 18.4µM.
Screening CCCCc1ccc(NC(=O)N[C@H](C(=O)O)C(C)C)cc1 returned DT40 TDP1 no CPT 7.3µM, HT1080 IDH1KD tx inactive, HT1080-NT tox inactive, IL1B secr inh inactive and DT40 TDP1 CPT 16µM.
`COc1ccc(-c2noc(CN(C(=O)c3ccc(OC(C)=O)cc3)C(C)C)n2)cc1OC` gave DT40 TDP1 no CPT inactive, HT1080 IDH1KD tx inactive, HT1080-NT tox inactive, IL1B secr inh inactive and DT40 TDP1 CPT inactive.
Screening C#CCOCCOCCOCCNc1nc(N2CCN(C(=O)CCCCCCCCCCNC(=O)[C@H](CCCCN)n3cc(CCCC(=O)O)nn3)CC2)nc(N2CCN(C(=O)CCCCCCCCCCNC(=O)[C@@H]([C@H](C)O)n3cc(C)nn3)CC2)n1 returned DT40 TDP1 no CPT inactive, HT1080 IDH1KD tx inactive, HT1080-NT tox inactive, IL1B secr inh inactive and DT40 TDP1 CPT inactive.
For O=C(Nc1ccc(-c2ccc3nncn3n2)cc1)C1CCCC1 the results were DT40 TDP1 no CPT inconclusive, HT1080 IDH1KD tx inactive, HT1080-NT tox inactive, IL1B secr inh inactive and DT40 TDP1 CPT inconclusive.
CC(C)(C)NCC(O)COc1ccccc1C1CCCC1 (configuration not stated) was read as DT40 TDP1 no CPT 15µM, HT1080 IDH1KD tx inconclusive, HT1080-NT tox inconclusive, IL1B secr inh inactive and DT40 TDP1 CPT inconclusive.
Cc1ccc(C)n1-c1nnc(N2CCC(C(=O)N3CCN(C)CC3)CC2)s1 was read as DT40 TDP1 no CPT inconclusive, HT1080 IDH1KD tx inactive, HT1080-NT tox inactive, IL1B secr inh inconclusive and DT40 TDP1 CPT inconclusive.
`COc1ccc(CNC(=O)C2CCN(c3nnc(-n4cccc4CNc4ccc(C)cc4)s3)CC2)c(OC)c1` gave DT40 TDP1 no CPT 13µM and DT40 TDP1 CPT 16µM.
For Cc1cccc(-c2c(NC(=O)c3ccco3)oc3c(C)cccc3c2=O)c1 the results were DT40 TDP1 no CPT 25.9µM, HT1080 IDH1KD tx inactive, HT1080-NT tox inactive, IL1B secr inh inactive and DT40 TDP1 CPT inconclusive.
For O=C(Nc1cccc(F)c1)N1CC[C@@]2(CCCN(S(=O)(=O)c3ccccc3)C2)C1 the results were DT40 TDP1 no CPT inconclusive and DT40 TDP1 CPT inactive.
`CNc1ccc(N=Nc2cccc3ncccc23)cc1` gave DT40 TDP1 no CPT inconclusive, HT1080 IDH1KD tx inactive, HT1080-NT tox inactive, IL1B secr inh -53.8 and DT40 TDP1 CPT inconclusive.
COc1ccc(CNC(=O)c2ccc3c(c2)N(Cc2ccccc2C)C(=O)c2ccccc2S3=O)cc1 (configuration not stated) was read as DT40 TDP1 no CPT inconclusive and DT40 TDP1 CPT inactive.
CCOC(=O)N1CCN(C(=O)c2ccc3nc(N4CCC(C)CC4)sc3c2)CC1 was read as DT40 TDP1 no CPT inconclusive, HT1080 IDH1KD tx inactive, HT1080-NT tox inactive, IL1B secr inh inconclusive and DT40 TDP1 CPT inconclusive.
CCOC(=O)N1CCN(C(=O)C[C@@H]2C[C@@]3(C(=O)OCC)CCCC=C3N(CCC3=CCCCC3)C2=O)CC1 was read as DT40 TDP1 no CPT 16.4µM, HT1080 IDH1KD tx inconclusive, HT1080-NT tox inconclusive, IL1B secr inh inactive and DT40 TDP1 CPT inconclusive.
For O=C(Nc1ccc2c(c1)CCC2)c1cccs1 the results were DT40 TDP1 no CPT inactive, HT1080 IDH1KD tx inactive, HT1080-NT tox inactive, IL1B secr inh -63 and DT40 TDP1 CPT inactive.
Cn1ncc2c(NCCc3ccccc3)nc(Cl)nc21 was read as DT40 TDP1 no CPT 21µM, HT1080 IDH1KD tx inactive, HT1080-NT tox inactive, IL1B secr inh inactive and DT40 TDP1 CPT 23µM.

Screens (PubChem)
